Screening data (PubChem BioAssay)
Shown are actives, neighbours in structure and some others; about 0.74% of the full set was active somewhere.
HMGR II inh = inhibitors of class II HMG-CoA reductase from Enterococcus faecalis; 190,000 tested, 0.41% active; inhibition, % at 10 µM; purified E. faecalis HMGR, NADPH absorbance 340 nm kinetic; AID 1066;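 active means inhibition above a set limit, the median over all tested compounds plus 3 SD, cut at about 9.5% in these data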;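 further: enzyme runs in reverse so mevalonate oxidation gives rising NADPH absorbance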
pCIP destab = compounds decreasing mouse p/CIP protein stability. decrease of EGFP signal, % at 10 µM. F442A p/CIP-EGFP cells, EGFP fluorescence, 16 h. 290,000 tested, 0.01% active. Q05BA5. AID 1984;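 active means EGFP signal decrease of at least 30% at 10 µM or well 3 SD below plate mean, unless failing retest; inactive means the rest, including hits failing retest or dose response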
Redox H2O2 prof = compounds producing H2O2 with reducing agent – biochemical, NIH compound library profiling, artefact control for MLSCN library redox annotation, primary screen. DTT-dependent redox cycling H2O2, phenol red/HRP absorbance; 100% = 100 µM peroxide control, 0% = buffer. activation, % at 10 µM. 200,000 tested, 0.03% active;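 active means activation of at least 50% relative to the plate's high and low controls in the primary single-dose screen; inactive means activation below 50%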;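 further: compound incubated with DTT at 0.8 mM final as the reducing agent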
Tb hexokinase = blocks Trypanosoma brucei hexokinase 1 activity. recombinant TbHK1, G6PDH-coupled NADH A340. inhibition, % at 10 µM. 220,000 tested, 0.11% active. AID 1430;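 active means inhibition of 50% or more in the single-dose primary screen; inactive means inhibition below 50%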
p97 inhibitor = human p97 ATPase inhibition | recombinant p97 ATPase, Kinase-Glo ATP luminescence, 3 h | 220,000 tested, 0.42% active | inhibition, % at 8 µM | P55072; in the data active means inhibition above about 15%
Target sequence (P55072 whole entry, looked up): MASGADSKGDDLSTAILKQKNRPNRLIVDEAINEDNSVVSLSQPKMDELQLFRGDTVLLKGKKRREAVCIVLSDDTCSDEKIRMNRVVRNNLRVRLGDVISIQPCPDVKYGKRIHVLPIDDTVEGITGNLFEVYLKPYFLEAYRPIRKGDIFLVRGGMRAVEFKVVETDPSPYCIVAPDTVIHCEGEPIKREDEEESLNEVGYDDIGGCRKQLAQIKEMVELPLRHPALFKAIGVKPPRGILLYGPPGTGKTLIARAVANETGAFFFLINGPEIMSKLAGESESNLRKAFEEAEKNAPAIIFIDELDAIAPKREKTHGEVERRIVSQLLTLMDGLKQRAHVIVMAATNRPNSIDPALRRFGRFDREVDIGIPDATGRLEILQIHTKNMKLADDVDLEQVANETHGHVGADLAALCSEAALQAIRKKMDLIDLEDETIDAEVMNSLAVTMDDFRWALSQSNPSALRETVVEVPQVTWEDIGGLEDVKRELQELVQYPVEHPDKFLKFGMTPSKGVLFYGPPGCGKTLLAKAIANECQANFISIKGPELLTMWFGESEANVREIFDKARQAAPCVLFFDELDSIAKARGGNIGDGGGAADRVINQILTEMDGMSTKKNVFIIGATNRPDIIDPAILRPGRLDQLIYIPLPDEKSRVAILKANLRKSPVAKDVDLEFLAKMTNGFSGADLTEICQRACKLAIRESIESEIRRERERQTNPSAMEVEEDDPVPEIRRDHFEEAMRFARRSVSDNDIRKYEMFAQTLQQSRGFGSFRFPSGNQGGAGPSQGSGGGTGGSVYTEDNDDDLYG
Furin inh = human furin inhibition; purified furin, fluorogenic substrate cleavage; inhibition, % at 20 µM or 30 µM; 220,000 tested, 0.061% active; in the data active means inhibition above about 25%
Of the large screens only hits and unclear results are named; the others gave an inactive call.

CC(NCc1ccc(S(N)(=O)=O)cc1)C(=O)Nc1cccc(Cl)c1 (stereo not drawn)	none (no result: HMGR II inh, Redox H2O2 prof)
CCO[C@@H]1OC(C(=O)Nc2ccccc2)=C[C@H](c2ccc(C(F)(F)F)cc2)[C@H]1CCCO	HMGR II inh 11.7
COc1ccccc1OCCCCn1c(C(C)O)nc2ccccc21 (stereo not drawn)	none (no result: HMGR II inh, Redox H2O2 prof, Tb hexokinase, p97 inhibitor, Furin inh)
CC1CCC(C(=O)NC(C(=O)NCc2cccnc2)C(C)C)CC1 (stereo not drawn)	none
COCCCn1c(C)c(C(C)=O)cc(NC(=O)c2ccccc2)c1=O	HMGR II inh 10.6
CCCCNC(=S)Nc1ccc2nc(N3CCN(CC)CC3)cc(C)c2c1	none (no result: HMGR II inh, Redox H2O2 prof, Tb hexokinase, p97 inhibitor, Furin inh)
Cc1cccc(C)c1OCc1cc(C(=O)NCc2cn(C)nc2C)no1	none (no result: HMGR II inh, Redox H2O2 prof, Tb hexokinase, p97 inhibitor, Furin inh)
O=C(COC(=O)c1ccc2c(c1Cl)C(=O)c1ccccc1C2=O)NC1CCCCC1	none
CCCC[C@H]1COCCS(=O)(=O)N1Cc1cccc([N+](=O)[O-])c1	none (no result: HMGR II inh, Redox H2O2 prof, Tb hexokinase, p97 inhibitor, Furin inh)
COCCCN1C(=O)C(=O)/C(=C(/O)c2ccc(S(=O)(=O)N3CCCCC3)cc2)C1c1ccc(O)c(OC)c1 (stereo not drawn)	none (no result: HMGR II inh, Redox H2O2 prof, Tb hexokinase, p97 inhibitor, Furin inh)
CCN(CC)C(=O)c1cnn(-c2ccccc2)c1NC(=O)c1cccs1	HMGR II inh 9.6
COc1ccc(/C=C/C(=O)c2ccc(NC3=NCCCS3)cc2)cc1OC	HMGR II inh 10.4
CCn1c(C)c(CCC(=O)O)c(=O)n2nc(-c3ccccc3OC)cc12	Furin inh 26.6
COc1ccc(NC(=O)N(Cc2cc3ccc(OC)cc3[nH]c2=O)CC2CCCO2)cc1 (stereo not drawn)	HMGR II inh 16.6
CC(C)(C)N1CC(OC(N)=O)C1	none (no result: HMGR II inh, Redox H2O2 prof)
CCCN1CCN(CCCNC(=S)Nc2ccc3nc(N4CCN(CC)CC4)cc(C)c3c2)CC1	pCIP destab 80.5
CC(C)(C)OC(=O)N1CCC(c2c(C(=O)NC3CC3)cnn2-c2ccccc2)CC1	none (no result: HMGR II inh, Redox H2O2 prof, Tb hexokinase, p97 inhibitor, Furin inh)
CCCC(=Nc1ccc(N)cc1)C1=C(O)C(C(=O)OC)C(C)(C)CC1=O (stereo not drawn)	p97 inhibitor 14.5
Cc1nn(-c2ccccc2)c(C)c1/C=N/NC(=O)c1ccccc1NS(=O)(=O)c1cccs1	none
Cc1ccc(Cn2nc(C)c(NC(=O)c3nn(C)cc3Cl)c2C)cc1	Furin inh 25.4
CN(CC(=O)NCCc1ccccc1)S(=O)(=O)c1ccccc1	HMGR II inh 13.7
CCc1ccc(NC(=O)CSCc2ccc(C(=O)O)cc2)cc1	HMGR II inh 20.9
CC12CCC(C(=O)N(CSC(=S)N/N=C\c3ccccc3O)C1=O)C2(C)C (stereo not drawn)	HMGR II inh 9.9
Cc1nn(Cc2ccc(Br)cc2)c(C)c1NC(=O)c1nn(C)cc1Cl	none
CCO[C@H]1OC(C(=O)Nc2ccccc2)=C[C@@H](c2ccc(Br)cc2)[C@@H]1CCCO	none
CCN(CC(=O)NCCc1ccccc1)S(=O)(=O)c1ccc(Br)cc1	none
Cc1[nH]n(S(=O)(=O)Cc2ccccc2)c(=O)c1N=Nc1ccccc1Cl	HMGR II inh 10.0
COc1ccccc1CNC(=O)C(=O)NCC1OCCCN1S(=O)(=O)c1cccs1 (stereo not drawn)	none (no result: HMGR II inh, Redox H2O2 prof, Tb hexokinase, p97 inhibitor, Furin inh)
CC(=O)NC1C(=O)N=C(SCC(=O)Nc2sc3c(c2C#N)CCCCCC3)NC1=O (stereo not drawn)	HMGR II inh 9.8
CCC(C)C(NC(=O)C1CCC(C)CC1)C(=O)NCc1cccnc1 (stereo not drawn)	Furin inh 29.4
CCN(CC)C(=O)c1cnn(-c2ccccc2)c1NC(=O)c1ccco1	none
CN1CCN(CCCCOc2ccc(Br)cc2)CC1	none (no result: HMGR II inh, Redox H2O2 prof, Tb hexokinase, p97 inhibitor, Furin inh)
COCc1cc(C)n(CC(=O)OC)c(=O)c1C#N	HMGR II inh 13.6
Cc1cc2ncn(S(=O)(=O)N3CCOCC3)c2cc1C	Furin inh 26.5
O=C(Nc1cnccn1)Nc1ccccc1F	none (no result: HMGR II inh, Redox H2O2 prof, Tb hexokinase, p97 inhibitor, Furin inh)
O=C(Nc1nccs1)c1ccc(CSc2nnnn2-c2ccccc2)cc1	HMGR II inh 11.3
O=[n+]1c2c(n([O-])c3cc(Br)ccc31)CCCC2	none
CCc1nnc(NC(=O)CSc2nnc(C3CCCCC3)n2-c2cccc(Cl)c2)s1	Furin inh 29.5
CC1=C(C(=O)OCc2ccccc2)C(/C=C/c2ccccc2)NC(=S)N1 (stereo not drawn)	HMGR II inh 10.0
COc1cc(C(=O)N2CCN(Cc3ccc4c(c3)OCO4)CC2)cc(OC)c1OC	none (no result: HMGR II inh, Redox H2O2 prof, Tb hexokinase, p97 inhibitor, Furin inh)
O=C1CCCC/C1=C/NCc1ccc(F)cc1	none
N=c1c2c(-c3ccccc3)c(-c3ccccc3)n(Cc3ccco3)c2ncn1CCCN1CCOCC1	HMGR II inh 10.7
COc1ccc(N2CCN(C(=O)CN(c3cccc(OC)c3)S(=O)(=O)c3ccccc3)CC2)cc1	none (no result: HMGR II inh, Redox H2O2 prof, Tb hexokinase, p97 inhibitor, Furin inh)
Nc1ccc2c(c1)C(=O)C(=O)c1ccccc1-2	p97 inhibitor 30.8 (no result: pCIP destab)
Cc1ccc(CNC(=O)c2ccc(N3CCC4(CC3)CC(c3ccccc3)=NO4)c(N)c2)cc1	none (no result: HMGR II inh, Redox H2O2 prof, Tb hexokinase, p97 inhibitor, Furin inh)
O=[N+]([O-])c1ccc(N2CCCCC2)c(-c2nn[nH]n2)c1	HMGR II inh 14.2
CCCC(=O)C1=C(O)C(C(=O)OC)C(C)(C)CC1=Nc1ccc(N)cc1 (stereo not drawn)	none
Cc1ccc(C(=O)NN2C(=O)C3C4C=CC(C4)[C@@H]3C2=O)cc1 (stereo partly drawn)	none (no result: HMGR II inh, Redox H2O2 prof)
Cc1ccc(C(=O)NN2C(=O)C3C4C=CC(C5CC45)C3C2=O)cc1 (stereo not drawn)	HMGR II inh 10.8
CCOc1ccccc1-c1c2cc(O)c(=O)cc-2oc2cc(O)c(O)cc12	none
CN(c1ccc(C(=O)N2CCCCC2)cc1)S(=O)(=O)c1ccccc1	HMGR II inh 31.0
COc1ccc(CNC/C=C/c2ccccc2)cc1	none (no result: HMGR II inh, Redox H2O2 prof, Tb hexokinase, p97 inhibitor, Furin inh)
Cc1ccccc1NC(=S)NCc1ccc2c(c1)cc(C)n2C	HMGR II inh 15.3
COc1ccc(OC)c(-c2c3cc(O)c(=O)cc-3oc3cc(O)c(O)cc23)c1	p97 inhibitor 21.7
Cc1ccc(/C=C/C(=O)O)cc1S(=O)(=O)NCCCO	HMGR II inh 22.2
O=C(N/N=C/C(Br)=C/c1ccccc1)C(O)c1ccccc1 (stereo not drawn)	none (no result: HMGR II inh, Redox H2O2 prof)
O=C(O)c1ccc(N/N=C/C(Br)=C/c2ccccc2)cc1	p97 inhibitor 14.7 (no result: HMGR II inh, Redox H2O2 prof)
O=C(CCCN1C(=O)/C(=C\c2cccs2)SC1=S)Nc1cccc(C(=O)O)c1	none
COc1ccccc1NC(=S)NCc1ccc2c(c1)cc(C)n2C	none
Clc1ccc(-c2ccc(CNCC3CCCO3)o2)cc1 (stereo not drawn)	none (no result: HMGR II inh, Redox H2O2 prof)
O=C(CNCc1ccco1)Nc1ccc(N2CCCCCC2)cc1	HMGR II inh 11.0
COc1ccc(-c2cc(-n3c(C(F)(F)F)nc4ccccc43)n(CCC#N)n2)cc1	HMGR II inh 12.9
COCCCN1C(=O)C(=O)/C(=C(/O)c2ccc(OC)cc2)C1c1ccc(O)c(OC)c1 (stereo not drawn)	HMGR II inh 11.9
